Mot1-301 SUMO – inhibitors of SUMOylation pathway: yeast Mot1-301 growth rescue | hit rate 1% among 320,000 | growth rescue, % at 18.8 µM | AID 2716 | S. cerevisiae Mot1-301 growth rescue, ATP luminescence, 38.5C; percent above DMSO median, 100 means doubled;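 active = every valid replicate shows activation above 250% relative to neutral control wells; inactive = the rest, any valid replicate at or below 250%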
tim10-1 inh – growth inhibitors of tim10-1 mutant yeast. hit rate 2.2% among 330,000. inhibition, % at 20 µM. S. cerevisiae tim10-1 ts strain growth, BacTiter-Glo, 24 h;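 active = inhibition of at least 40%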;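 note: mutant grown at 25 °C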
tim23-1 inh – growth inhibitors of tim23-1 mutant yeast | hit rate 1.3% among 330,000 | inhibition, % at 20 µM | S. cerevisiae tim23-1 growth, BacTiter-Glo luminescence, 24 h;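 active = growth inhibition of the mutant yeast at or above 50%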;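 note: temperature-sensitive mutant grown at 25 °C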
TIM10 inh – growth inhibitors of TIM10 yeast strain. S. cerevisiae TIM10 strain growth, BacTiter-Glo luminescence, 24 h. inhibition, % at 10 µM. hit rate 1.4% among 330,000. AID 463195;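 active = inhibition of 40% or more at the single tested concentration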;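 note: wild-type TIM10 isogenic control strain grown at permissive 25 °C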
PfHsp90 yeast 2 – reduces growth (ATP signal) of yeast expressing P. falciparum Hsp90. S. cerevisiae expressing PfHsp90, BacTiter-Glo ATP, 48 h; yeast lacking PDR1 and PDR3 efflux regulators. AID 504621. inhibition, % at 9.4 µM. hit rate 0.32% among 310,000;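 active = every replicate shows inhibition above about 80%, whatever the replicate mean, limit read from the data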
TIM10 conf – TIM10 yeast growth inhibition, confirmed | inhibition, % at 10 µM | shares compounds with TIM10 inh | AID 463215 | S. cerevisiae tim10 strain growth, BacTiter-Glo luminescence, 24 h | hit rate 63% among 4,600;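 active = inhibition of yeast growth at or above a set limit in either of two replicates at 10 µM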; note: this counterscreen used the strain with wild-type TIM10
Numbers stand for hits; n = inactive; x = no result given; ! = not confirmed by another sample. A selection: hits, their analogues and other compounds. The true share with any hit is near 4.4%.

SMILES	Mot1-301 SUMO	tim10-1 inh	tim23-1 inh	TIM10 inh	PfHsp90 yeast 2	TIM10 conf
CCOC(=O)CN1C=C(c2ccc3ccccc3n2)C(C[N+](=O)[O-])c2ccccc21 (stereo unspecified)	n	n	n	56.6	n	61.9
Cc1ccc(C(=O)NCC(=O)OC(C)C(=O)NC2CCCc3ccccc32)cc1 (stereo unspecified)	n	n	n	n	n	x
Cc1cc(=O)n2nc(N3CCCC(C(=O)NCc4ccccc4Cl)C3)sc2n1 (stereo unspecified)	n	n	n	n	n	x
CC(C)Cn1c(C(C)C)nc([N+](=O)[O-])c1S(=O)(=O)c1ccc(F)cc1	n	n	n	40.2	n	n
c1ccc(-c2cc3ccccc3[nH]2)cc1	n	n	n	n	n	x
O=C(N=Nc1c(O)[nH]c2ccc(Br)cc12)c1ccccc1-n1cccc1	n	n	n	48	n	35
COc1ccc(CNC(=S)Nc2ccccc2-c2ccccc2)cc1	n	n	n	47.7	x	n
CC(=O)c1ccccc1NS(=O)(=O)c1c(C)nn(-c2ccccc2)c1C	n	n	n	47	n	n
CN1CCC(=NNC(=O)CN(c2ccc([N+](=O)[O-])cc2)S(=O)(=O)c2ccccc2)CC1	n	n	n	40.4	n	30.8
Cc1ccc(NC(=O)CN(C)C(=O)COc2c(Cl)cc(Cl)c3ccc(C)nc23)cc1	n	n	n	40.0	n	n
CCOc1ccc(NC(=S)Nc2cc(OC)c(Cl)cc2OC)cc1	n	n	n	40	n	n
CC(C)(C)C(=O)Nc1nnc(COc2ccc(Cl)cc2)s1	n	n	n	n	n	x
CN(C)S(=O)(=O)N1CCN(CC(O)COc2ccc3cc(Br)ccc3c2)CC1 (stereo unspecified)	n	n	n	n	n	x
CCCCNS(=O)(=O)CCNCc1ccco1	x	n	n	n	n	x
COc1cccc(CNc2ncnc3cc(Cl)ccc23)c1	x	x	x	x	n	x
Cc1c([N+](=O)[O-])cc(C(=O)Oc2ccc(Br)cc2C(=S)N2CCCCC2)cc1[N+](=O)[O-]	n	n	n	44.0	n	32.1
CC(=O)c1ccc(NC(=S)NCCCN2CCOCC2)cc1	n	n	n	n	n	x
CCCCN(CCCC)C(=S)NC(=O)c1ccccc1Cl	n	n	n	47.7	n	n
O=C(COC(=O)c1ccc(S(=O)(=O)N2CCCCC2)cc1)Nc1ccccc1	n	n	n	n	n	x
COc1ccc(C(=O)N2CCc3cc(OC)c(OC)cc3C2)cc1OC	n	n	n	n	n	x
COc1ccccc1C(=O)N=c1sc2c(C)ccc(OC)c2n1C	n	n	n	n	n	x
Cc1cccc(Cn2ccc(NC(=O)c3ccc4c(c3)OCO4)n2)c1	n	n	n	40.5	n	34.4
CCCn1c(/N=C/c2c[nH]c3ccccc23)nc2ccccc21	n	n	n	n	n	x
CC1CCN(CCCNC(=O)c2ccc3c(=O)n(Cc4ccc(Cl)cc4)c(=S)[nH]c3c2)CC1	n	n	n	n	n	x
C=CCNC(=S)Nc1ccccc1-c1nnc2n1CCCCC2	n	n	n	n	n	x
SMILES	Mot1-301 SUMO	tim10-1 inh	tim23-1 inh	TIM10 inh	PfHsp90 yeast 2	TIM10 conf
Cc1nn2c(-c3ccco3)nnc2c2ccccc12	n	n	n	61.6	x	47.9
O=[N+]([O-])/C=C/c1cn(Cc2ccccc2)c2ccccc12	n	n	n	46	93	56
CC(=O)Nc1ccc(NC(=O)C(C)OC(=O)CCSc2ccccc2Cl)cc1 (stereo unspecified)	n	n	n	97	n	n
c1ccc(-c2csc(Nc3cccnc3)n2)cc1	n	n	n	41.6	n	n
O=C(Nc1ccc(Cl)c(Cl)c1)N1CCSC1c1ccco1 (stereo unspecified)	n	n	n	48.2	n	30.9
O=C(Nc1nc(-c2ccccc2)cs1)C1COc2ccccc2O1 (stereo unspecified)	n	n	n	41.1	n	34.9
COc1ccc(OC)c(/C=C/C(=O)c2ccc(Cl)cc2)c1	n	n	n	45	n	32
CCN(CC)S(=O)(=O)c1cccc(C(=O)NC2CCCCC2)c1	n	n	n	n	n	x
O=S(=O)(c1ccc(-c2n[nH]c(=S)o2)cc1)N1CCCC1	n	n	n	n	n	x
O=C(CSc1ncnc2c1nnn2Cc1ccccc1)NC1CCCC1	n	n	n	n	n	x
O=C1c2ccccc2C(=O)c2cc(NC(=O)C3CC3)ccc21	n	n	n	44.1	n	n
CCOC(=O)c1sc2nc(CSc3ccccc3)nc(N3CCCN(C)CC3)c2c1C	n	n	n	41.1	n	n
COc1ccc(-c2nc3n(c(=O)c2C#N)CCS3)cc1OC	n	n	n	n	n	x
CCN1CCc2c(sc(NC(=O)COc3ccccc3)c2C(=O)OC)C1	n	n	n	n	n	x
O=C(Nc1ccc(Cl)c(Cl)c1)Nc1ccccc1NS(=O)(=O)c1cccs1	n	n	n	46.9	n	n
COc1ccccc1OCC(=O)NC1CCCc2ccccc21 (stereo unspecified)	n	n	n	n	n	x
O=C(O)CNC(=O)c1ccc(OC(F)F)cc1	n	n	n	n	n	x
CCc1c(C(=O)NNC(=S)Nc2ccc(S(=O)(=O)Nc3ncccn3)cc2)csc1C	n	n	n	n	n	x
CC1CCC(NC(=O)CNC(=O)Cc2cccc3ccccc23)CC1 (stereo unspecified)	n	n	n	n	n	x
COc1cccc(NC2=C(NCCO)C(=O)c3ccccc3C2=O)c1	n	n	n	n	n	x
Nc1c(C(=O)Nc2ccc(F)cc2)sc2nc(-c3ccco3)ccc12	n	n	n	48.6	n	48.3
O=C(NCc1ccco1)c1ccc(Cn2cc([N+](=O)[O-])cn2)o1	n	n	n	n	n	x
CC(=O)Nc1ccc(C(=O)OCc2ccc(Br)cc2)cc1	n	n	n	40.9	n	34.8
O=C(N/N=C/c1c(O)ccc2ccccc12)c1cccnc1	n	n	n	42.2	n	37.2
O=C(NC(=S)Nc1ccccc1N1CCCC1)c1ccc(-c2cccc([N+](=O)[O-])c2)o1	n	n	n	n	n	x
SMILES	Mot1-301 SUMO	tim10-1 inh	tim23-1 inh	TIM10 inh	PfHsp90 yeast 2	TIM10 conf
COc1ccc(CNC(=S)Nc2cc(C)cc(C)c2)cc1	n	n	n	41.0	n	n
Cc1nc(Nc2ccc3c(c2)OCCO3)c2oc3ccccc3c2n1	n	n	n	40.4	n	n
Cc1ccc(S(=O)(=O)NCC(=O)NCC(=O)OCC(=O)N2CC(=O)Nc3ccccc32)cc1C	n	n	n	n	n	x
CC(C)Cn1c(C(C)C)nc([N+](=O)[O-])c1Sc1ccc(Cl)cn1	n	n	n	n	x	x
N#Cc1sc(NCc2ccccn2)nc1Cl	n	n	n	n	n	x
Cc1ccc(C(=O)NCc2ccc3c(c2)OCO3)c(C)c1	n	n	n	66.9	n	n

Compound activity deposited in PubChem BioAssay by several laboratories.
